VDR inhibitor = vitamin D3 receptor (human) inhibition | P11473 | VDR-SRC2-3 peptide fluorescence polarization, 2 h | Potency, µM, most hits filed as inhibitors | actives 0.93% (n = 400,000)
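Measured by FP: displacement of SRC2-3 coactivator peptide from VDR by library compounds, following a two-hour ambient incubation.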
PI5P4Ka inh = PI5P4K alpha (human) kinase inhibition; max response, %; PI5P4Kalpha enzyme, ADP-Glo luminescence, 60 min; hits give low values; P48426; actives 1.2% (n = 330,000); active = max response of -50% or lower; inconclusive = between -30% and -50%; inactive = -30% or higher; note: value at the top dose of about 77 µM
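ADP-Glo luminescence end-point after a 60 min room-temperature kinase reaction. PI5P4Kalpha and substrate in HEPES pH 7.4 buffer with EGTA, 0.1% CHAPS and 5% DMSO; ATP at 5 microM final.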
TCR act = activators of T cell receptors; primary human leukocytes, anti-CD3, IL-2 HTRF, 48 h; Potency, µM (highest dose often 9.22 µM), actives largely listed as activators; 330,000 tested, under 10 active; AID 504894
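Readout: HTRF IL-2, Eu-cryptate/d2 antibody pair, 320nm excitation, 665nm emission. Stimulus: a-CD3 beads, no co-stimulation. Cells: primary human leukocytes. Exposure: 48 hr with compound.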
PLK1 PBD inh = PLK1 (human) polo-box domain binding inhibition; P53350; Plk1 PBD binding of FITC phosphopeptide, fluorescence polarization; Potency, µM, actives largely listed as inhibitors; actives 2.8% (n = 360,000); note: series mostly up to about 57 µM; nearly all actives have a fitted effect of over 65% in size
Target sequence (P53350 whole entry, looked up, the tested form may be a part): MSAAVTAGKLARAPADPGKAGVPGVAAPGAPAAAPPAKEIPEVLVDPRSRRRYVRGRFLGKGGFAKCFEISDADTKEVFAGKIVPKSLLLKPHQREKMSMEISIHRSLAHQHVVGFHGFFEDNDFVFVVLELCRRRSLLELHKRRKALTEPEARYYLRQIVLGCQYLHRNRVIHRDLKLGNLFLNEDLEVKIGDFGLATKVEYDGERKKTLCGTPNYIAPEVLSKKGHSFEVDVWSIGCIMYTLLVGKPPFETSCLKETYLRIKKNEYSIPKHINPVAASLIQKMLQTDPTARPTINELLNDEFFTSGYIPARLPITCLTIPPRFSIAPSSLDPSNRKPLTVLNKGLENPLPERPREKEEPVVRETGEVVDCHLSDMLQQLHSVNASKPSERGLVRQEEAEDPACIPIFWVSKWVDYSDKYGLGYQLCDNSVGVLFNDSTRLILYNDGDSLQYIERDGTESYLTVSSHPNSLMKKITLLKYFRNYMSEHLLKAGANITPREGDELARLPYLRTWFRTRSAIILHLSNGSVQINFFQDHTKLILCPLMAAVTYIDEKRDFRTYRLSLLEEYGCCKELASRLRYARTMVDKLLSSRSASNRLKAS
FEN1 inh = human FEN1 inhibition. Potency, µM (titrated, usually from 114 µM), most hits filed as inhibitors. Recombinant FEN1 flap cleavage, fluorescence, 15 min. AID 588795. actives 0.35% (n = 390,000). P39748; note: nearly all actives have a fitted effect of over 65% in size
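In this screen, 50 nM flap DNA substrate was added to 10 nM FEN1 pretreated with compound for 15 min at room temperature; cleavage was followed with reads at 0 and 15 min, and Hill fitting gave concentration–response parameters.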
WRN inhibitor = blocks human WRN helicase; Q14191; WRN helicase unwinding, fluorescent forked duplex, kinetic; Potency, µM (highest dose often 114 µM), most hits filed as inhibitors; actives 0.46% (n = 360,000); note: nearly all actives have a fitted effect of over 55% in size
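WRN at 20 nM final was preincubated with compound for 15 min at room temperature; reaction started with 100 nM forked duplex oligonucleotide carrying fluorophore and quencher plus 2 mM ATP (final). Unwinding followed kinetically by red fluorescence (ex 525/em 598 nm).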
A number is an active result; . = inactive; ? = inconclusive; / = no result given; [ ] = another dose, or the depositor's remark. Sampled rows, rich in hits. Any-hit rate of the full collection: about 3.7%. Unless noted, calls come from the whole dose curve; as a rule, active = well fitted curve in the direction sought with a large enough effect; inconclusive = small, poorly fitted or top-dose-only effect, or another doubt; inactive = no such curve, though single readings can be large; an effect the other way counts as inactive or inconclusive.

SMILES	VDR inhibitor	PI5P4Ka inh	TCR act	PLK1 PBD inh	FEN1 inh	WRN inhibitor
O=C(C[N+]12CN3CN(CN(C3)C1)C2)c1ccc(O)c(O)c1	/	/	/	/	14µM	/
Cc1cc(C)c2c(CC(=O)Nc3c(C(=O)c4ccc(F)cc4)oc4ccccc34)coc2c1	.	/	/	/	.	/
CCc1ccccc1NC(=O)c1ccc2c(O)c(S(=O)(=O)c3ccc(OC)cc3)c(=O)[nH]c2c1	?	.	.	3.36µM	.	.
Nc1ccc2nc3c(=O)n(CCc4ccccc4)c(=O)[nH]c3nc2c1	.	-63	.	4.2µM	?	.
Cc1cccc(OCC(=O)NC(Cc2ccccc2)C(=O)O)c1 (configuration not stated)	.	.	.	.	.	.
O=C(CSc1ccsc1[N+](=O)[O-])Nc1cccc(F)c1	.	-77.2	.	?	?	?
O=C(c1ccc2c(c1)OCCO2)N1CCN(c2ccccn2)CC1	.	.	.	.	.	.
CC(C)NS(=O)(=O)c1ccc2[nH]c3nc(SCC(=O)Nc4ccc(F)c(F)c4)nnc3c2c1	.	/	/	/	.	/
COc1ccccc1C=C1SC(=S)NC1=O	.	-71.7	.	26.7µM	.	.
COc1ccccc1-c1nc(SCC(=O)c2ccc(Cl)cc2)n[nH]1	.	/	/	/	.	/
O=C1c2cccc3cccc(c23)C(=O)N1/N=C/c1ccc(O)cc1O	.	.	.	.	.	.
Cc1ccc2c(c1)N(CCCC(=O)Nc1cccc(C(F)(F)F)c1)C(=O)CO2	?	.	.	27µM	.	.
O=C(Nc1ncccc1O)c1ccc(Oc2ccccc2)cc1	?	.	.	30µM	.	.
COc1ccc(C(=O)Nc2ccc3c(c2)N(C2CCCC2)C(=O)c2ccccc2S3)cc1OC	.	/	/	/	.	/
Cc1nc2ccccn2c1C(=O)N/N=C/c1ccc([N+](=O)[O-])o1	.	-55.8	.	.	?	?
CN(C(=O)c1ccc2c(c1)N(Cc1ccccc1F)C(=O)c1ccccc1S2)C1CCCCC1	.	/	/	/	?	/
CC(C)(C)OC(=O)CN1C(=O)NC(Cc2c[nH]c3ccccc23)C1=O (configuration not stated)	.	.	.	.	.	.
NCCN(Cc1ccc(Cl)c(Cl)c1)c1ccc(Br)cn1	.	/	/	/	.	/
COc1cc(/C=C2/C(=O)CNC2=O)ccc1O	.	-56	.	.	.	.
CCOC(=O)C1=C(C)N(CCCC(=O)O)C(=O)NC1c1ccccc1Cl (configuration not stated)	.	-88.5	.	.	.	.
O=C(c1ccccc1)N1N=C(c2ccco2)CC1c1cccs1 (configuration not stated)	.	?	.	21µM	.	?
COC(=O)c1ccc(-n2c(C)cc(C(=O)CCl)c2C)cc1	79µM	.	.	?	.	.
CCOC(=O)CNC(=O)c1sc2ncnc(N3CCc4ccccc4C3)c2c1C	.	.	.	.	.	.
O=C(NCCN1C(=O)S/C(=C\c2cccnc2)C1=O)C1=NN(c2ccccc2)C(=O)CC1	28µM	-67	.	3.8µM	.	?
NC1=C(Br)C(=O)c2ncccc2C1=O	?	.	.	7.5µM	.	?
SMILES	VDR inhibitor	PI5P4Ka inh	TCR act	PLK1 PBD inh	FEN1 inh	WRN inhibitor
Cc1cccc(NC(=O)c2cc(S(=O)(=O)N3CCc4ccccc43)ccc2F)c1C	.	/	/	/	.	/
CC(=O)c1ccc(N2CCN(C(=O)c3nn(C)c4c3CS(=O)(=O)c3ccccc3-4)CC2)cc1	?	.	.	26.7µM	.	.
O=C(O)CCc1nn2c3ccccc3n(CC(=O)O)c2nc1=O	.	.	.	.	.	.
COc1ccc(C(=S)N(C)C)cc1OC	?	.	.	19µM	.	.
Cc1nc2ncnn2c(C)c1CCC(=O)NCCc1ccccc1	.	.	/	24µM	.	.
CC/C(O)=C1\C(=O)CCCC1=NCCc1c(C)[nH]c2ccc(C)cc12	?	.	.	30µM	.	.
CCOC(=O)c1c(NC(=O)/C=C/c2ccc(C)o2)sc(C)c1C	.	/	.	27µM	.	.
N#C/C(=C(/O)CSc1nnc(Cc2cccs2)n1C1CCCCC1)c1nc2ccccc2[nH]1	.	-64	.	.	.	.[11.6 µM]
COc1ccc(-c2nc3ccccc3nc2-c2ccccc2)cc1	?	.	.	21µM	.	.
CC1(C)CCc2cc(O)ccc2O1	/	/	/	/	.	/
CCCc1ccc(C2Sc3ccccc3NC3=C2C(=O)c2ccccc23)cc1 (configuration not stated)	.	/	/	/	.	/
CN(C)C(=O)Nc1ccc(Oc2ccc(Cl)cc2)cc1	.	/	/	/	/	/
Cc1cc(/C=N/NC(N)=S)c(O)c(/C=N/NC(N)=S)c1	.	-64	.	?	.	.
CCS(=O)(=O)c1nn2c(N)c(/C=C3/C=CC(=O)C(OC)=C3)c(=O)nc2s1	.	-84.3	.	.	.	.
CCOC(=O)C1C(=O)N(C(=O)c2cncc(Br)c2)CC1c1ccccc1 (configuration not stated)	?	?	.	2.99µM	.	.
O=c1[nH]c(-c2ccncc2)nc2ccccc12	79.4µM	?	.	5.32µM	.	.
CO[C@H]1C([C@@]2(C)O[C@@H]2CC=C(C)C)[C@]2(CC[C@H]1OC(=O)/C=C/C=C/C=C/C=C/C(=O)O)CO2 (some centres not stated)	35µM	/	/	/	/	/
CCOC(=O)c1c(Oc2ccc(OC)cc2)nnc(-c2ccccc2)c1-c1ccccc1	.	/	/	/	.	/
COc1cc(OC)c(NC(=O)Cn2cnc3nc4c(cc3c2=O)CCCC4)cc1Cl	.	/	/	/	.	/
CCc1cccc(NC(=O)CSc2nc3ccccc3nc2N2CCCCC2)c1	.	/	/	/	.	/
CCOCCOC(=O)C1=C(C)N(C)C(=O)NC1c1ccccc1Cl (configuration not stated)	.	.	.	.	.	.
CN(C)Cc1ccccc1-c1ccc2ncnc(N(C)C)c2c1	.	/	/	/	/	/
CC(C)(C)OC(=O)N1C2C=CC1C1=COCCN1C2=O (configuration not stated)	.	/	/	/	.	/
COc1ccc(CC(=O)N[C@@H](C)C(=O)N2CCC3(CC2)NCCc2[nH]cnc23)cc1	.	.	.	.	.	.
CN(C)c1nc(NC2CCC(NC(=O)c3ccc(F)c(F)c3)CC2)nc2ccccc12 (configuration not stated)	.	/	/	/	/	/
CCOC(=O)Cn1c(=O)c2c(nc(N3CCOCC3)n2Cc2ccccc2)n(C)c1=O	.	/	/	/	.	/
